Compound activity: PubChem, Broad Institute
Vif imaging = blocks HIV Vif function; actives 0.35% (n = 340,000); inhibition, % at 7.49 µM; HEK293T cells, Vif self-association by quenched fluorescence, imaging, 24 h; AID 602346; in the data active = inhibition above about 50%, passing the limit was not always enough
CFTR F508del cor = CFTR F508del correction in bronchial cells | CFBE cells, YFP halide quenching; stimulated with forskolin plus potentiator P3; % fluorescence drop versus neutral controls | activity (quench increase), % at 7.58 µM | actives 0.36% (n = 350,000) | AID 720511;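 active = mean added fluorescence quench of at least 8% versus neutral control, with both replicates also reaching 8%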;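 note: cells transiently co-express mutant CFTR-F508del with the halide-sensitive YFP; corrector assay measuring rescue of mutant channel to the surface after 24 h compound exposure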
FGF22 binding = FGF22 (human) thermal shift binding | Q9HCT0 | recombinant FGF22 thermal shift, SYPRO orange fluorescence; percent of sucrose octasulfate shift, DMSO zero | activity (Tm shift, normalised), % at 9.99 µM | actives 1.5% (n = 340,000) | AID 651658;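 active = mean Tm shift, scaled 0 neutral to 100 positive control, at about 1.3% or above, every replicate too, limit read from the data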
Target sequence (Q9HCT0 whole entry, looked up): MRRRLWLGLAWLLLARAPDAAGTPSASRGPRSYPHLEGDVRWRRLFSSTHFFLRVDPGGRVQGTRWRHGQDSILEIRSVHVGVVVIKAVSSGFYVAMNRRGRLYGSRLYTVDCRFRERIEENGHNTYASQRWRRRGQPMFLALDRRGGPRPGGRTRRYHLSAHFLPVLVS
Hits are given with their value; - = inactive; . = no result shown. Shown are actives, neighbours in structure and some others; about 1.7% of the full set was active somewhere.

SMILES | Vif imaging | CFTR F508del cor | FGF22 binding
Nc1ccn(C2OC(CO)C(O)C2F)c(=O)n1 (configuration not stated) | . | - | -
CSc1nnc2c(n1)OC(c1ccc(C(=O)O)cc1)N(C(C)=O)c1ccccc1-2 (configuration not stated) | - | - | -
CC(=O)O[C@H]1CC[C@@]2(C)C(=CC[C@H]3[C@@H]4CC[C@H](C5(C)OCCO5)[C@@]4(C)CC[C@@H]32)C1 | - | . | .
C/C=C/c1ccc([C@@H]2[C@@H](CO)N(C(=O)COC)[C@H]2CNC(=O)CC)cc1 | . | - | -
CCc1cc2c(nc1CC)CCCN2S(=O)(=O)c1c(C)noc1C | . | - | 43.0
CC(OC(=O)c1oc2ccccc2c1COc1ccccc1)C(=O)NC(N)=O (configuration not stated) | - | - | 43
N#Cc1c(-c2ccccc2)cc(C2CC2)nc1SCC(=O)c1cccs1 | 86 | . | .
COc1ccc(OC)c(-c2cc(-c3cccnc3)nc(N)c2C#N)c1 | - | 9.0 | -
CC(C)(C)[S@](=O)N1Cc2cc(C(=O)NCc3ccccc3F)nc(-c3cccc(-c4cncnc4)c3)c2[C@@H]1CCO | . | - | -
CO[C@H]1CN(C)C(=O)c2cc(NS(C)(=O)=O)ccc2OC[C@H](C)N(CC2CCOCC2)C[C@H]1C | . | - | .
C[C@@H]1CN([C@H](C)CO)C(=O)c2cc(-c3cccc(F)c3)cnc2O[C@@H]1CN(C)S(=O)(=O)c1cccc(F)c1 | . | - | -
COCC(=O)N1C[C@H]2[C@@H](c3ccccc31)[C@@H](CO)N2C(=O)c1ccncc1 | . | - | -
Cc1ccnc(NC(=O)CN2C(=O)NC(C)(c3ccc4ccccc4c3)C2=O)c1 (configuration not stated) | - | - | -
CCOC(=O)C1=C(C)N(CCCC(=O)O)C(=O)NC1c1ccccc1 (configuration not stated) | - | - | -
CCC(=O)N[C@@H]1C=C[C@H](CC(=O)NCc2ccc(OC)cc2)O[C@H]1CO | . | - | -
O=C(COc1ccc(S(=O)(=O)N2CCOCC2)cc1)NC1CCCC1 | - | . | .
O=C(N[C@@H]1C=C[C@@H](CC(=O)N2CCc3ccccc3C2)O[C@@H]1CO)C1CCC1 | . | - | -
O=C(NNS(=O)(=O)c1ccc(F)cc1)c1ccc2c(c1)OCO2 | . | - | -
COC(=O)c1cn(C(=O)c2ccccc2Cl)c2ccccc12 | - | - | -
COC(=O)C[C@H]1CC[C@H]2[C@@H](COc3ccc(NC(=O)c4ccc(F)c(F)c4)cc3C(=O)N2C)O1 | . | - | .
COC(=O)c1cn(C(=O)c2ccc(C)cc2C)c2ccccc12 | - | 11 | -
CCCC(=O)Nc1ccc2c(c1)nc(CN1CCN(C(=O)OCC)CC1)n2CC | - | 12.4 | -
CC(C)N1CCN(Cc2cccs2)CC1CCO (configuration not stated) | - | - | -
NC(=O)NCC#Cc1ccc2c(c1)[C@]1(C(=O)N2)[C@H](C(N)=O)[C@H]2C(=O)O[C@H](c3ccccc3)[C@H](c3ccccc3)N2[C@@H]1c1ccccc1OCCO | . | - | -
CCC(=O)N1CCCCN2[C@@H](CO)[C@H](c3ccc(/C=C/c4ccccc4)cc3)[C@@H]2C1 | . | - | -
SMILES | Vif imaging | CFTR F508del cor | FGF22 binding
CCCCC(=O)OCC(=O)C1(O)Cc2c(O)c3c(c(O)c2C(OC2CC(NC(=O)C(F)(F)F)C(O)C(C)O2)C1)C(=O)c1c(OC)cccc1C3=O (configuration not stated) | - | - | -
Cc1ccc(S(=O)(=O)N(C)C[C@H]2Oc3ccc(NS(=O)(=O)c4cccs4)cc3C(=O)N([C@@H](C)CO)C[C@@H]2C)cc1 | . | - | -
COCC#Cc1cnc2c(c1)C(=O)N([C@@H](C)CO)C[C@@H](C)[C@H](CN(C)C(=O)c1ccc(F)cc1)O2 | . | - | -
C[C@H]1CN([C@@H](C)CO)C(=O)c2cccc(NC(=O)C3CCCCC3)c2O[C@H]1CN(C)C(=O)Nc1ccccc1 | . | - | -
COc1ccc2[nH]c(C(=O)N/N=C/c3ccc(OC)c(O)c3)cc2c1 | - | 11 | -
COc1ccc(S(=O)(=O)N(C)C[C@H]2Oc3c(NC(=O)Nc4c(C)noc4C)cccc3C(=O)N([C@H](C)CO)C[C@H]2C)cc1 | . | - | .
Cc1ccc(S(=O)(=O)N[C@@H](CC(C)C)C(=O)N2CCC(C(=O)N[C@@H](Cc3ccccc3)C(=O)O)CC2)cc1 | - | - | -
O=C(NNC(=O)c1ccc(F)cc1F)c1ccc2c(c1)OCO2 | - | - | 44
Cc1nn(C)c(Oc2cccc(C(F)(F)F)c2)c1C=O | - | - | 43
CCOc1ccc(C(=O)NCC(=O)Nc2ccncc2)cc1OCC | - | - | -
COc1ccccc1OCCOc1ccc(/C=C2\C(=N)N3N=C(S(C)(=O)=O)SC3=NC2=O)cc1 | - | - | 2.1
COc1ccc([Si](C)(C)[C@H]2[C@H](CCn3cc([C@H](O)c4ccccc4)nn3)O[C@@]3(C(=O)N(Cc4cccc(N5CCOC5=O)c4)c4ccccc43)[C@@H]2C)cc1 | . | - | -
CCCCNc1c(-c2ccc(SC(C)CC)c(OC)c2)nc2ccc(C)cn12 (configuration not stated) | - | 8.3 | -
CC(C)NC(=O)Nc1ccc2c(c1)C(=O)N([C@@H](C)CO)C[C@@H](C)[C@H](CN(C)C(=O)Nc1ccc(F)cc1)OCCCC[C@H](C)O2 | . | - | -
COc1ccc(C2/C=C\CN(C(=O)c3ccccc3)[C@H](Cc3ccccc3)C(=O)N2Cc2ccc(F)cc2)cc1 (some centres not stated) | - | - | 43.5
CC(C)NC(=O)Nc1ccc2c(c1)C(=O)N([C@H](C)CO)C[C@H](C)[C@@H](CN(C)S(=O)(=O)c1ccc(Cl)cc1)OCCCC[C@@H](C)O2 | . | - | -
CCCn1nnnc1SCC(=O)N1CCCC1 | - | . | .
CCc1ccc(NC(=O)Cc2c(C(=O)O)n(C)c3ccccc23)cc1 | - | - | .
CC(=NNC(=O)c1ccncc1)c1ccccc1O | - | - | -
Nc1ccc2nc(-c3ccccc3)[nH]c2c1 | - | . | .
C[C@@H]1CN([C@H](C)CO)C(=O)c2cccc(NC(=O)C3CCCCC3)c2O[C@@H]1CN(C)S(=O)(=O)c1ccc(F)cc1 | . | - | -
CO[C@H]1CN(C)C(=O)c2cc(NC(=O)Nc3ccccc3F)ccc2OC[C@@H](C)N(C(C)=O)C[C@H]1C | . | - | -
CCCC(=O)Nc1ccc2c(c1)nc(CN1CCN(C(=O)OCC)CC1)n2C | - | - | -
CCc1nc(N=C(N)N)nc2ccccc12 | . | - | 43
CSc1nnc2c(n1)OC(c1ccccn1)N(C(C)=O)c1ccccc1-2 (configuration not stated) | - | - | 43
SMILES | Vif imaging | CFTR F508del cor | FGF22 binding
Cc1c(NS(=O)(=O)c2ccc(Cl)c(C(=O)OCC(=O)NCc3ccco3)c2)c(=O)n(-c2ccccc2)n1C | - | - | 44.0
C[C@H](NS(=O)(=O)c1c(Cl)cccc1Cl)C(=O)NNC(=O)COc1ccccc1F | 52 | - | -
CSc1nc2ncc(C(=O)O)c(N)n2n1 | 51 | - | -
Cn1cccc1/C=C1\SC(=Nc2ccc(O)cc2)NC1=O | - | 12.0 | -
O=S(=O)(c1ccc(F)cc1)N1CC[C@@H]2[C@@H](CO)Nc3ccc(-c4ccc(F)cc4)cc3[C@@H]21 | . | 15.9 | -
CC(=O)c1sc2nc(CSc3nnnn3-c3ccccc3)[nH]c(=O)c2c1C | - | - | -
O=[N+]([O-])c1ccc(N2CCN(Cc3ccccc3)CC2)c2c1no[n+]2[O-] | 114 | - | -
C[C@@H]1CN([C@H](C)CO)C(=O)c2cc(NC(=O)Cc3ccccc3)ccc2O[C@@H](C)CCCCO[C@@H]1CN(C)C(=O)Cc1ccccc1 | . | - | -
COc1cc2c(cc1OC)C(c1cccs1)N(C(=O)C(C)C)CC2 (configuration not stated) | - | . | .
CC(C)NC(=O)N(C)C[C@@H]1OCCCC[C@H](C)Oc2ccc(NC(=O)c3ccccc3)cc2C(=O)N([C@@H](C)CO)C[C@@H]1C | . | - | -
